Experimental data reported in ChEMBL document CHEMBL1201862, “PubChem BioAssay data set” (2004).
The campaign covered roughly 310,000 compounds. About 17,000 (5.5%) were called active. Not shown: some 11% with an inconclusive outcome. The calls are words filed in the database; no cut-off is given here. The full list was thinned out, with actives kept by preference.

The compounds below were run against T1, Nuclear receptor ROR-gamma (Mus musculus) (UniProt P51450) (assay: qHTS for inhibitors of ROR gamma transcriptional activity.).
T1 sequence (whole entry): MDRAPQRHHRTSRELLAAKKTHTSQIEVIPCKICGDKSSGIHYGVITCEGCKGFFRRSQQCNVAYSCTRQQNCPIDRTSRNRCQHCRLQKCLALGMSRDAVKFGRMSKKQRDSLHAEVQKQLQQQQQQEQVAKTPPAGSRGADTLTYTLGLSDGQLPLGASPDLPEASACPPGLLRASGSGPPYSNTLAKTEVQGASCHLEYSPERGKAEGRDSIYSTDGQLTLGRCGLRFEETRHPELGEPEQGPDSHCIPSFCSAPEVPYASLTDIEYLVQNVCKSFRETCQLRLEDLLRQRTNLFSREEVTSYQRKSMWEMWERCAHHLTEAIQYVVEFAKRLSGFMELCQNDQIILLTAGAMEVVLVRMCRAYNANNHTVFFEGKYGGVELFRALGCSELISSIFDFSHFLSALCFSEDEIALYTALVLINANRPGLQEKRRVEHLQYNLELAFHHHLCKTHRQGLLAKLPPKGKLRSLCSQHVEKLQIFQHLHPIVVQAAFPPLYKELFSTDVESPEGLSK
Assay type: functional

Potency, active:
O=C(/C=C/c1ccc(Cl)cc1)c1cccs1 15.8 µM, COc1ccccc1/C=C/C(=O)c1cccs1 25.1 µM, c1ccc(-n2ncc3c(NCc4cccnc4)ncnc32)cc1 501 µM
